Data from PubChem BioAssay (NCI).
The panel holds about 79,000 compounds, 15% with a hit somewhere; the sample as a whole holds those more often. Calls of active or inactive are those of the source. Rule as the data show it: active = growth inhibition above about 70%; inactive = the rest.

Experiments:
[1] = NCI Yeast Anticancer Drug Screen. Data for the mlh1 rad18 strain (AID 175); conditions: S. cerevisiae mlh1 rad18 strain growth inhibition, active compounds read high
Outline: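 Inhibition values reflect reduced growth of mutant yeast versus vehicle-treated controls following compound exposure; the mutations affect DNA damage repair.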

[2] = NCI Yeast Anticancer Drug Screen. Data for the rad18 strain (AID 177); conditions: S. cerevisiae rad18 mutant growth inhibition, active compounds read high
Outline: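 Steps: expose repair-mutant yeast to compound; measure growth; express as inhibition relative to vehicle control.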

[3] = NCI Yeast Anticancer Drug Screen. Data for the rad50EPP+ strain (AID 151);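 also: 0% = growth of vehicle-treated control cultures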; conditions: S. cerevisiae rad50 mutant strain, active compounds read high
Outline: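 Genetically defined yeast (rad50EPP+, DNA damage repair alteration) is grown with compound, and inhibition of growth is expressed relative to vehicle-treated controls.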

[4] = NCI Yeast Anticancer Drug Screen. Data for the mgt1 strain (AID 153); conditions: S. cerevisiae mgt1 mutant growth inhibition, active compounds read high
Outline: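 In the mgt1 strain, test compounds were added and growth inhibition was determined relative to vehicle-treated controls.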

[5] = NCI Yeast Anticancer Drug Screen. Data for the rad50 strain (AID 155);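 also: 0% = growth of vehicle-only cultures of the same strain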; conditions: S. cerevisiae rad50 strain growth inhibition, active compounds read high
Outline: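 Inhibition values express reduced yeast growth in compound-treated cultures relative to vehicle-treated controls.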

[6] = NCI Yeast Anticancer Drug Screen. Data for the mec2-1 strain (AID 157); conditions: S. cerevisiae mec2-1 strain, active compounds read high
Outline: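 Each compound was tested on mec2-1 yeast, a strain altered in DNA damage repair or cell cycle control. Growth inhibition is reported relative to vehicle.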

[7] = NCI Yeast Anticancer Drug Screen. Data for the rad14 strain (AID 159);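 also: 0% = growth of vehicle-treated control cultures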; conditions: S. cerevisiae rad14 strain growth inhibition, active compounds read high
Outline: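 A mutant yeast strain defective in DNA damage repair is treated with compound; inhibition of its growth is scored against untreated, vehicle-exposed cultures.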

[8] = NCI Yeast Anticancer Drug Screen. Data for the sgs1 mgt1 strain (AID 161);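 also: 0% = growth of cultures given vehicle only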; conditions: S. cerevisiae sgs1 mgt1 strain, active compounds read high
Outline: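 Genetically altered yeast, compound exposure, growth inhibition relative to vehicle.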

[9] = NCI Yeast Anticancer Drug Screen. Data for the CLN2oe strain (AID 163);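 also: 0% = growth of vehicle-only control cultures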; conditions: S. cerevisiae CLN2oe strain, active compounds read high
Outline: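 First, the altered yeast strain was treated with each compound; second, its growth was measured; finally, inhibition was derived by comparison with vehicle controls.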

[10] = NCI Yeast Anticancer Drug Screen. Data for the cln2 rad14 strain (AID 165);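 also: 0% = growth equal to vehicle treated cultures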; conditions: S. cerevisiae cln2 rad14 strain, active compounds read high
Outline: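 Test compounds were added to cln2 rad14 yeast cultures; inhibition of growth was then determined by comparison with vehicle treatment.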

[11] = NCI Yeast Anticancer Drug Screen. Data for the bub3 strain (AID 167); conditions: S. cerevisiae bub3 mutant strain, active compounds read high
Outline: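 Steps: expose the mutant yeast strain to compound; grow alongside vehicle-treated cultures; measure growth; express inhibition against the vehicle cultures.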

[12] = NCI Yeast Anticancer Drug Screen. Data for the wt2 strain (AID 169);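 also: 0% = growth of vehicle-treated yeast cultures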; conditions: S. cerevisiae wt2 strain growth inhibition, active compounds read high
Outline: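 The panel's yeast strains carry defined changes in DNA repair or cell cycle genes. Each strain is grown with compound, and growth loss is scored relative to vehicle.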

[13] = NCI Yeast Anticancer Drug Screen. Data for the mlh1 strain (AID 171);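 also: 0% = growth of vehicle-treated control cultures of the same strain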; conditions: S. cerevisiae mlh1 strain growth inhibition, active compounds read high
Outline: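 Inhibition values reflect reduced yeast growth in the presence of compound, referenced to vehicle controls, using a strain chosen for its alteration in DNA repair or cell cycle control.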

[14] = NCI Yeast Anticancer Drug Screen. Data for the sgs1 strain (AID 173);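 also: 0% = growth of vehicle-only control cultures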; conditions: S. cerevisiae sgs1 mutant, active compounds read high
Outline: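 Vehicle-treated cultures served as reference for growth inhibition of a yeast strain altered in DNA damage repair or cell cycle control after compound exposure.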

[15] = NCI Yeast Anticancer Drug Screen. Data for the wt1 strain (AID 149);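 also: 0% = growth of vehicle-treated wt1 cultures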; conditions: S. cerevisiae wt1 strain (SPY 50644) growth inhibition, active compounds read high
Outline: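 Compounds are added to wt1 yeast cultures. Growth is then measured. Inhibition is expressed relative to vehicle-treated controls.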

[16] = at 5.0 µM (retest, dose inferred, filed as 0.5)
[17] = at 50.0 µM (retest, dose inferred, filed as 5.0)

Measured: growth inhibition

COc1ccc2nc3cccc([N+](=O)[O-])c3c(NCCCO)c2c1
active: [1]; [16] 97% | [1]; [17] 99% | [1]; at 50.0 µM 81.8% | [2]; at 1.2 µM 96% | [2]; at 3.7 µM 96% | [2]; at 11.0 µM 96% | [2]; at 33.0 µM 96% | [2]; at 100.0 µM 97%

CC1(C)CC(=O)C(C(CC(c2ccccc2)c2cc3c(cc2O)OCO3)C2=C(O)CC(C)(C)CC2=O)=C(O)C1 (centres undefined)
active: [4]; at 33.0 µM 86% | [4]; at 100.0 µM 88% | [5]; at 33.0 µM 77% | [5]; [17] 96% | [5]; at 50.0 µM 94.8% | [5]; at 100.0 µM 83% | [6]; at 33.0 µM 84% | [6]; [17] 97% | [6]; at 50.0 µM 93.5% | [6]; at 100.0 µM 87% | [7]; at 100.0 µM 78% | [8]; [17] 96% | [8]; at 50.0 µM 96.8% | [9]; at 33.0 µM 76% | [9]; at 100.0 µM 87% | [10]; [17] 98% | [10]; at 50.0 µM 95% | [11]; [16] 74% | [11]; [17] 99% | [11]; at 50.0 µM 96% | [11]; at 100.0 µM 82% | [12]; at 33.0 µM 88% | [12]; at 100.0 µM 88% | [13]; at 33.0 µM 82% | [13]; at 100.0 µM 87% | [14]; at 33.0 µM 87% | [14]; at 100.0 µM 87% | [1]; [17] 97% | [1]; at 50.0 µM 95.6% | [2]; at 33.0 µM 82% | [2]; at 100.0 µM 82%
inactive: [3]; at 1.2 µM -2% | [3]; at 3.7 µM -1% | [3]; at 11.0 µM 8% | [3]; at 33.0 µM 18% | [3]; at 100.0 µM 10% | [4]; at 1.2 µM -2% | [4]; at 3.7 µM 1% | [4]; at 11.0 µM 48% | [5]; at 1.2 µM -2% | [5]; at 3.7 µM 1% | [5]; [16] 11% | [5]; at 11.0 µM 33% | [6]; at 1.2 µM -6% | [6]; at 3.7 µM -3% | [6]; [16] 1% | [6]; at 11.0 µM 43% | [7]; at 1.2 µM -1% | [7]; at 3.7 µM 1% | [7]; at 11.0 µM 22% | [7]; at 33.0 µM 68% | [8]; [16] 0% | [9]; at 1.2 µM -5% | [9]; at 3.7 µM -3% | [9]; at 11.0 µM 1% | [10]; [16] 21% | [11]; at 1.2 µM -3% | [11]; at 3.7 µM -9% | [11]; at 11.0 µM -6% | [11]; at 33.0 µM 63% | [12]; at 1.2 µM -4% | [12]; at 3.7 µM -5% | [12]; at 11.0 µM 21% | [13]; at 1.2 µM -2% | [13]; at 3.7 µM -3% | [13]; at 11.0 µM 39% | [14]; at 1.2 µM -1% | [14]; at 3.7 µM 10% | [14]; at 11.0 µM 62% | [1]; [16] 3% | [2]; at 1.2 µM -2% | [2]; at 3.7 µM 5% | [2]; at 11.0 µM 28%

O=c1[nH]c(=O)n(CCCO)cc1F
inactive: [15]; at 1.2 µM -32% | [15]; at 3.7 µM 0% | [15]; at 11.0 µM -9% | [15]; at 33.0 µM 4% | [15]; at 100.0 µM -4% | [4]; at 1.2 µM -13% | [4]; at 3.7 µM -31% | [4]; at 11.0 µM -24% | [4]; at 33.0 µM -33% | [4]; at 100.0 µM -18% | [5]; at 1.2 µM -21% | [5]; at 3.7 µM -11% | [5]; [16] 42% | [5]; at 11.0 µM -10% | [5]; at 33.0 µM -12% | [5]; [17] 44% | [5]; at 50.0 µM 34.4% | [5]; at 100.0 µM -13% | [6]; at 1.2 µM -36% | [6]; at 3.7 µM -27% | [6]; [16] 24% | [6]; at 11.0 µM -41% | [6]; at 33.0 µM -33% | [6]; [17] 20% | [6]; at 50.0 µM -38.6% | [6]; at 100.0 µM -23% | [7]; at 1.2 µM -29% | [7]; at 3.7 µM -19% | [7]; at 11.0 µM -20% | [7]; at 33.0 µM -26% | [7]; at 100.0 µM -30% | [8]; [16] 58% | [8]; at 50.0 µM -33.4% | [9]; at 1.2 µM 3% | [9]; at 3.7 µM 8% | [9]; at 11.0 µM 9% | [9]; at 33.0 µM 3% | [9]; at 100.0 µM 7% | [10]; [16] 13% | [10]; [17] 26% | [10]; at 50.0 µM -8.55% | [11]; at 1.2 µM -14% | [11]; at 3.7 µM -22% | [11]; [16] 20% | [11]; at 11.0 µM -22% | [11]; at 33.0 µM -37% | [11]; [17] 15% | [11]; at 50.0 µM -26.6% | [11]; at 100.0 µM -21% | [12]; at 1.2 µM 3% | [12]; at 3.7 µM -6% | [12]; at 11.0 µM -14% | [12]; at 33.0 µM -22% | [12]; at 100.0 µM -18% | [13]; at 1.2 µM -30% | [13]; at 3.7 µM -15% | [13]; at 11.0 µM -19% | [13]; at 33.0 µM -15% | [13]; at 100.0 µM -19% | [14]; at 1.2 µM -27% | [14]; at 3.7 µM -16% | [14]; at 11.0 µM -24% | [14]; at 33.0 µM -3% | [14]; at 100.0 µM -11% | [1]; [16] 47% | [1]; [17] 45% | [1]; at 50.0 µM -41.3% | [2]; at 1.2 µM -18% | [2]; at 3.7 µM -6% | [2]; at 11.0 µM -4% | [2]; at 33.0 µM 13% | [2]; at 100.0 µM 42%
active: [8]; [17] 76%
